This note sets out measurements from PubChem BioAssay.

The subject of assay [1] is Wnt5a (protein binding on small-molecule microarray). Description: small molecules binding Wnt5a protein – biophysical, small-molecule microarray, 635/667 nm fluorescence, primary screen (AID 1142).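 Also: fluorescence read at 667 nm with signal to noise per printed feature.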 To be noted: 635 nm fluorescence, higher = more signal.
Assay [2] in a line: ATP-based viability of Huh7 replicon cells – cell-based, CellTiter-Glo luminescence, basal, 48 h, cytotoxicity control for HCV replication inhibitor project, primary screen (AID 1143).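 Also: Huh7 hepatoma cells carrying a hepatitis C replication reporter with no stimulus; test concentration not given here.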 The settings on record: higher = more signal, called active from +8 up or from −8 down. For orientation: In antiviral work, replicon cells carry a viral genome segment that copies itself.
Assay [3] is described as follows: Pseudomonas biofilm growth suppression – PAO1 strain, BacTiter-Glo luminescence, LB-PBS, primary screen (AID 1144). The settings on record: P. aeruginosa PAO1 biofilm, 12 h, higher = more signal.
Assay [4] is described as follows: basal CRE-LacZ reporter activity in PC12 – cell-based, unstimulated, primary screen (AID 1145). To be noted: no forskolin, luminescence, 4.5 h, higher = more signal, called active from +8 up or from −8 down.
Assay [5] can be described thus: forskolin-driven CRE-LacZ activity in PC12 – cell-based, CRE-LacZ reporter, forskolin-stimulated, primary screen (AID 1146).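 Also: PC12 cells with 6xCRE LacZ reporter stimulated by forskolin 10 µM; beta-galactosidase reporter signal reflecting CREB driven transcription.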 The settings on record: luminescence, 4.5 h, higher = more signal, called active from +8 up or from −8 down.
Assay [6] addresses Streptavidin (Streptomyces avidinii) (UniProt P22629). Description: compounds binding control protein streptavidin – biophysical, small-molecule microarray, 635/667 nm fluorescence, artefact control for SMM compound annotation, primary screen (AID 1147).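 Also: signal reflects streptavidin binding to arrayed compounds as a control protein.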 The settings on record: higher = more signal.
A short description of assay [7]: probe aInhba binding on compound microarray – biochemical, small-molecule microarray, 635/667 nm fluorescence, primary screen (AID 1148).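 Also: score merges 667nm spot fluorescence with signal-to-noise for antibody binding to printed compounds.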 The settings on record: higher = more signal.
Assay [8] deals with Torsin-1A (Homo sapiens) (UniProt O14656). The experiment in a line: TOR1A wild-type binding on microarray – cell lysate, small-molecule microarray, lysate, 635/667 nm, primary screen (AID 1149). To be noted: COS7 hTOR1A-WT lysate, 635 nm fluorescence, higher = more signal.
Sequence of Torsin-1A (Homo sapiens) (O14656 whole entry, looked up): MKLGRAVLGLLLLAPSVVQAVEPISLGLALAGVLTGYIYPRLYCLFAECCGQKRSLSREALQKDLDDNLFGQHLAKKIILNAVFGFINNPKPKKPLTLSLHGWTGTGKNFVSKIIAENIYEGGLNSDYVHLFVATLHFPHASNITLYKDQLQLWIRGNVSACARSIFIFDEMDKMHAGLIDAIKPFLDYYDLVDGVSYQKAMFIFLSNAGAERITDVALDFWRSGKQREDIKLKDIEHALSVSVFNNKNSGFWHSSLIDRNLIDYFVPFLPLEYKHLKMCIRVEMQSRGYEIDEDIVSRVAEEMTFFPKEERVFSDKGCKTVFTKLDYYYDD
For assay [9] the target is unchanged. Description: torsin A mutant lysate binding on microarrays – cell lysate, small-molecule microarray, COS7 lysate, 635/667 nm fluorescence, primary screen (AID 1150).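 Also: score pools 667 nm emission and signal to noise measuring lysate protein binding.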 The settings on record: COS7 hTOR1A mutant lysate, 635 nm fluorescence, higher = more signal.
The test system of assay [10] is Sonic hedgehog protein (Shh). Description: Sonic hedgehog microarray binding compounds – biochemical, small-molecule microarray, 635/667 nm fluorescence, primary screen (AID 1151).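 Also: Shh protein binding to compounds spotted on small-molecule microarray slides; score combines spot fluorescence intensity with signal-to-noise across triplicate slides.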 To be noted: 635 nm fluorescence, higher = more signal.
A short description of assay [11]: optical density shifts of acrAB sulA E. coli – strain DRC41, OD650, 48 h, E. coli filamentation inducer project, primary screen (AID 1152).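 Also: E. coli MC1000 strain DRC41 lacking acrAB efflux pump and sulA.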 The settings on record: higher = more signal, called active from +8 up or from −8 down.
Assay [12] in a line: probe aLefty1 binding on compound microarray – biochemical, small-molecule microarray, 635/667 nm fluorescence, primary screen (AID 1153).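 Also: score merges spot fluorescence with signal-to-noise ratio from the scanned slide images.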 The settings on record: higher = more signal.
Assay [13] in a line: plasmodial surface anion channel blockers, osmotic lysis – cell-based, P. falciparum Indochina, OD700, 1 h, primary screen (AID 1154). To be noted: P. falciparum Indochina infected RBC osmotic lysis, higher = more signal, called active from +8 up or from −8 down.
Assay [14] in a line: plasmodial surface anion channel blockers, osmotic lysis – cell-based, P. falciparum Indochina, OD700, 2 h, primary screen (AID 1155).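 Also: lysis reports solute entry through the parasite surface anion channel PSAC.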 The settings on record: P. falciparum Indochina infected erythrocytes, higher = more signal, called active from +8 up or from −8 down.
A short description of assay [15]: changes in parasitized red cell lysis, either direction – P. falciparum Indochina, OD700, 3 h, PSAC antagonist project, primary screen (AID 1156). To be noted: P. falciparum-infected erythrocytes, osmotic lysis, higher = more signal, called active from +8 up or from −8 down.
A short description of assay [16]: plasmodial surface anion channel blockers, osmotic lysis – cell-based, P. falciparum Indochina, OD700, 18 h, primary screen (AID 1157). To be noted: P. falciparum Indochina infected erythrocytes, osmotic lysis OD700, 18 h; higher = more signal, called active from +8 up or from −8 down.
Assay [17] can be described thus: S6 kinase pathway phospho-S6 level changes – cell-based, A549, cytoblot, luminescence, serum-stimulated, primary screen (AID 1158).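 Also: serum-stimulated A549 lung adenocarcinoma cells; signal is phosphorylated S6 detected by cytoblot immunostaining with HRP secondary.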 To be noted: 5 h, higher = more signal.
In assay [18] the target is NADPH oxidase 2 (Homo sapiens) (UniProt P04839). The experiment in a line: compounds shifting NOX2 Amplex Red fluorescence – cell-based, HEK293-NOX2, PMA-stimulated, NOX inhibitor project, primary screen (AID 1159). Also: test concentration not given here. To be noted: 45 min, higher = more signal, called active from +8 up or from −8 down.
Sequence of NADPH oxidase 2 (Homo sapiens) (P04839 whole entry, looked up): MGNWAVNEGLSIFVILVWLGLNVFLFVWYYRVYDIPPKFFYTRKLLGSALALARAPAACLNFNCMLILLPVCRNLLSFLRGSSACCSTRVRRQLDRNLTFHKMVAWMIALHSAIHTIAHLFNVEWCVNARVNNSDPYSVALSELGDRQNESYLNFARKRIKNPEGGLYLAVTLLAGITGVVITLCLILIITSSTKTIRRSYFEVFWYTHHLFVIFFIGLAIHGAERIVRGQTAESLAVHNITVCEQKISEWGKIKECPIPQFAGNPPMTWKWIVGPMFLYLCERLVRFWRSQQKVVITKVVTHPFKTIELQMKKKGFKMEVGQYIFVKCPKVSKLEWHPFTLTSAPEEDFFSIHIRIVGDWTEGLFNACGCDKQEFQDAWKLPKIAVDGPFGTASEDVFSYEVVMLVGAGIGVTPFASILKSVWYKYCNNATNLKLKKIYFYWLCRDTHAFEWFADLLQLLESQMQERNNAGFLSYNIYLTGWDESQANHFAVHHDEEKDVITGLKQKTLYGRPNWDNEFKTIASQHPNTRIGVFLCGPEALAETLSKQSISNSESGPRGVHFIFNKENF
In assay [19] the target is NADPH oxidase 4 (Homo sapiens) (UniProt Q9NPH5). The experiment in a line: compounds shifting NOX4 Amplex Red fluorescence – cell-based, HEK293-NOX4, tetracycline-induced, NOX inhibitor project, primary screen (AID 1160). The settings on record: HEK293-NOX4, Amplex Red H2O2 fluorescence, 45 min; higher = more signal, called active from +8 up or from −8 down.
Sequence of NADPH oxidase 4 (Homo sapiens) (Q9NPH5 whole entry, looked up): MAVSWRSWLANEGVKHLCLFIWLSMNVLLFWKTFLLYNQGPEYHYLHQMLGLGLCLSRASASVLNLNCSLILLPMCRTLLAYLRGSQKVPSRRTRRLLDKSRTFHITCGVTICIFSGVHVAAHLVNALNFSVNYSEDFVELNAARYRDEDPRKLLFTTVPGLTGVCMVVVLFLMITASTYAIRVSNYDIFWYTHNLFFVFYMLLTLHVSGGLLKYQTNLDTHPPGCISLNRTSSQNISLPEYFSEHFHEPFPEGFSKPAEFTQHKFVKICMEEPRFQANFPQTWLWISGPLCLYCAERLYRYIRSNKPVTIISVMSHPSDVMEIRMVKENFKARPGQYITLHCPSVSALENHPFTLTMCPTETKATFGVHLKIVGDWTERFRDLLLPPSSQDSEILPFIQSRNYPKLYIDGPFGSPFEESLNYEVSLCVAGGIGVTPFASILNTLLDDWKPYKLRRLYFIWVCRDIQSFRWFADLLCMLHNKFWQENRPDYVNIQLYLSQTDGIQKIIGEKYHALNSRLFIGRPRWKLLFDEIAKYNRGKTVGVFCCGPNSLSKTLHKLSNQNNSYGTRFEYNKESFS
The target of assay [20] is NADPH oxidase 5 (Homo sapiens) (UniProt Q96PH1). The experiment in a line: compounds shifting NOX5 Amplex Red fluorescence – cell-based, HEK293-NOX5, NOX inhibitor project, primary screen (AID 1161). The settings on record: HEK293-NOX5, ionomycin, 45 min, higher = more signal.
Sequence of NADPH oxidase 5 (Homo sapiens) (Q96PH1 whole entry, looked up): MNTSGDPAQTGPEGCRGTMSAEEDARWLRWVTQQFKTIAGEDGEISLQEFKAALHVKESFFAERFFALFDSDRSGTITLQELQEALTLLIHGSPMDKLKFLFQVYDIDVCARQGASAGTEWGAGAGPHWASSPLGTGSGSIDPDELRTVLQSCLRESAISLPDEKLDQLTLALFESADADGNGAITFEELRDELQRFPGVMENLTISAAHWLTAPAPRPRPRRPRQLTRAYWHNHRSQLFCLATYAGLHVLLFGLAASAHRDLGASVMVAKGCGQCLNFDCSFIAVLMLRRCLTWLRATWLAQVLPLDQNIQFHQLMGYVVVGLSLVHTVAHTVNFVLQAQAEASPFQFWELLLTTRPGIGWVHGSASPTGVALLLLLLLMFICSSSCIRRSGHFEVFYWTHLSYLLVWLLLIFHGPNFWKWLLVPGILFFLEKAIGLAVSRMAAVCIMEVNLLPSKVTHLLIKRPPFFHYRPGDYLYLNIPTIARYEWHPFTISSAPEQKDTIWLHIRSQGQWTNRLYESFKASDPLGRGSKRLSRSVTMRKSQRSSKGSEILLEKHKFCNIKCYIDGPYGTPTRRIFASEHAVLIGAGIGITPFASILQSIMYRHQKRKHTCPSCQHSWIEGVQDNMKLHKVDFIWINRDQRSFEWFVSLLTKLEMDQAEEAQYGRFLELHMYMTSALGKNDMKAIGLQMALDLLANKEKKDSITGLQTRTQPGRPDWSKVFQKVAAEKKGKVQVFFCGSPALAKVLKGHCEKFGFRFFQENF

Calls of active or inactive are those of the source. Unless noted, no rule for the calls is given here.

Sequence of Streptavidin (Streptomyces avidinii) (P22629 whole entry, looked up): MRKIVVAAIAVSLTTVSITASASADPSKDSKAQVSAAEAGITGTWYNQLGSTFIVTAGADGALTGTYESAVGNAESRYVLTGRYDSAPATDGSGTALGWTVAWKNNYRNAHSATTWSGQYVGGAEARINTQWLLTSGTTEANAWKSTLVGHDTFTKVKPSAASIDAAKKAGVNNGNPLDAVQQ

Consider `CN1C(=O)[C@]2(CCS(=O)(=O)c3ccccc3)N=C(c3ccc(OCCCO)cc3)O[C@@H]2c2ccccc21`, for which the composite z-score is 0.088 in [1]; 0.294 in [6]; 0.174 in assay [7]; 0.0148 in [8]; 1.16 in assay [9]; 1.54 in [10]. In assay [12], this compound came in with a composite z-score of 0.18. The z-score was -3.67 (inactive) in assay [2]; 1.24 (inactive) in assay [3]; 1.34 (inactive) in assay [4]; -0.547 (inactive) in assay [5]; -1.06 (inactive) in assay [11]; 29.6 (active) in assay [13]. In addition, the z-score in assay [14] was 27.2 (active); in assay [15] it was 2.49 (inactive); in [16], 1.87 (inactive); in assay [17] it was -0.0831; in assay [18], 0.276 (inactive); in [19] it was -0.0954 (inactive). For the same compound, the z-score in assay [20] is -1.12.

Turning to `CCOC(=O)C1=CC[C@@H](c2ccccc2)N(S(=O)(=O)c2ccc(C)cc2)[C@H]1C#N`, the composite z-score in assay [1] was 0.114; in assay [6], 0.93; in assay [7] it was 0.134; in [8], 0.0439; in assay [9], 0.189; in assay [10], -0.707. This compound returned a composite z-score in [12] of -0.081. Moreover, the z-score in [2] is -1.82 (inactive); in [3], 0.184 (inactive); in [4], -0.48 (inactive); in assay [5], 3.56 (inactive); in assay [11], -0.355 (inactive); in [13], 2.97 (inactive). The z-score in [14] is 1.91 (inactive); in [15] it was -0.157 (inactive); in assay [16] it was 0.999 (inactive); in assay [17], -0.769; in assay [18] it was 0.426 (inactive); in assay [19], 0.122 (inactive). In addition, in assay [20], the z-score was -0.116.

For the compound `Cc1c(-c2ccc(-c3ccc(Cl)c(Cl)c3)o2)nc(-c2ccccc2)c2c1CO[Si]2(C(C)C)C(C)C`, the composite z-score in assay [1] was -0.0882; in assay [6] it was -0.107; in assay [7] it was -0.179; in [8], -0.455; in [9], -0.474; in assay [10] it was 0.426. The composite z-score in [12] was -0.101. Moreover, the z-score was -0.98 (inactive) in [2]; 0.163 (inactive) in assay [3]; -0.882 (inactive) in assay [4]; 1.86 (inactive) in assay [5]; -1.3 (inactive) in [11]; 0.311 (inactive) in [13]. Moreover, the z-score in assay [14] is -0.267 (inactive); in assay [15], -0.803 (inactive); in assay [16], -0.944 (inactive); in [17] it was -0.298; in assay [18] it was -0.545 (inactive); in [19], 0.0324 (inactive). In addition, the z-score in assay [20] was -0.237.

As to `COc1ccc([Si](C)(C)[C@H]2[C@H](CCn3cc([C@H](O)c4ccccc4)nn3)O[C@@]3(C(=O)N(c4ccccc4)c4ccccc43)[C@@H]2C)cc1`, the composite z-score in assay [1] is 0.04; in [6], -0.265; in assay [7], -0.0087; in assay [8], 0.96; in assay [9], -0.242; in [10], 1.97. This compound also displayed a composite z-score in assay [12] of 0.0004. Also, the z-score in assay [2] was -4.47 (inactive); in [3], 0.674 (inactive); in assay [4], 0.236 (inactive); in [5], 0.115 (inactive); in assay [11], 1.13 (inactive); in assay [13] it was 6.6 (inactive). Moreover, the z-score is 1.67 (inactive) in [14]; 0.56 (inactive) in assay [15]; 1.23 (inactive) in [16]; 0.448 in assay [17]; 1.47 (inactive) in assay [18]; 1.3 (inactive) in [19]. Besides, the z-score in [20] was 1.33.

As to `COCCOC(=O)N1C(=O)[C@@]2(c3cc(C#CC4=CCCCC4)ccc31)[C@H](C(=O)N1CCN(c3ncccn3)CC1)[C@H]1C(=O)O[C@H](c3ccccc3)[C@H](c3ccccc3)N1[C@@H]2c1ccccc1OCCO`, the composite z-score was 0.337 in assay [1]; 0.496 in [6]; -0.0332 in [7]; 0.825 in [8]; 0.598 in [9]; 1.47 in assay [10]. The compound also had a composite z-score in assay [12] of 0.297. The z-score is -5.9 (inactive) in assay [2]; -2.51 (inactive) in assay [3]; -2.11 (inactive) in assay [4]; -1.32 (inactive) in [5]; 2.23 (inactive) in assay [11]; 1.65 (inactive) in assay [13]. The z-score is 0.256 (inactive) in assay [14]; -0.634 (inactive) in assay [15]; -0.227 (inactive) in assay [16]; 2.05 in assay [17]; -0.241 (inactive) in assay [18]; -2.24 (inactive) in assay [19]. Also, the z-score in [20] is -3.12.

Regarding `NC(=O)N1C(=O)C2C(C1=O)C1C=C(CCCO)C2C(c2ccc(CN3CCCC3)cc2)N1Cc1cccc(OC(F)(F)F)c1` (stereo not given), the composite z-score was 0.232 in assay [1]; -0.157 in [6]; -0.0736 in assay [7]; 0.094 in assay [8]; 0.462 in assay [9]; 1.86 in [10]. Also, in assay [12], the composite z-score was -0.101. For the same compound, the z-score was -0.596 (inactive) in assay [2]; 0.963 (inactive) in [3]; 0.494 (inactive) in [4]; -0.679 (inactive) in assay [5]; -0.267 (inactive) in assay [11]; 1.86 (inactive) in assay [13]. Further, the z-score in [14] is 0.63 (inactive); in assay [15], 0.0703 (inactive); in assay [16] it was 0.208 (inactive); in assay [17], -0.267; in assay [18], -1.4 (inactive); in [19], -0.76 (inactive). For the same compound, the z-score in assay [20] was -1.04.

With `CC(C)c1ccc(NN2C(C(O)C(C)C)C=CC3C(=O)N(c4ccccc4)C(=O)C32)cc1` (stereo not given), the composite z-score is 0.705 in [1]; 1.44 in assay [6]; 0.722 in [7]; -0.317 in assay [8]; 0.431 in assay [9]; -0.316 in assay [10]. The compound also had a composite z-score in assay [12] of 0.996. The z-score in assay [2] is -0.135 (inactive); in assay [3], -0.202 (inactive); in assay [4], 0.0569 (inactive); in [5] it was -0.241 (inactive); in assay [11] it was -0.671 (inactive); in assay [13], 1.37 (inactive). In addition, the z-score in assay [14] is 0.83 (inactive); in assay [15], 0.42 (inactive); in assay [16], 1.37 (inactive); in [17] it was -0.452; in assay [18] it was -0.862 (inactive); in [19], -4.22 (inactive). Moreover, the z-score in assay [20] is -4.95.

With `CC(=O)NCCCC[C@@H]1NC(=O)[C@H]2C[C@@H](C(=O)NCCCCCC[N+](C)(C)C)[C@@H](c3ccc(O)cc3)N2C1=O`, the composite z-score in assay [1] was -0.127; in assay [6] it was -0.448; in [7], 0.0857; in assay [8], 1.4; in assay [9], 1.75; in assay [10], 2.1. This compound had a composite z-score in [12] of 0.0262. The z-score in [2] was -0.385 (inactive); in assay [3], -1.42 (inactive); in [4], -1.35 (inactive); in assay [5] it was -0.665 (inactive); in assay [11], 0.371 (inactive); in assay [13], 1.94 (inactive). Further, the z-score in assay [14] is 0.369 (inactive); in [15], 0.469 (inactive); in [16], 0.0802 (inactive); in assay [17] it was -0.054; in assay [18], 0.834 (inactive); in assay [19] it was 0.288 (inactive). Further, the z-score in assay [20] is -0.454.
